Reference: PubChem BioAssay (NCATS)
“And” between values parts separate entries of the source, which are not always exact repeats. Identical values can stand only once. Results filed as inconclusive are left out. The source made the active and inactive calls. Unless noted, calls come from the whole dose curve; as a rule, active = well fitted curve in the direction sought with a large enough effect; inconclusive = small, poorly fitted or top-dose-only effect, or another doubt; inactive = no such curve, though single readings can be large; an effect the other way counts as inactive or inconclusive.

Test system: not listed separately
Assay: qHTS assay for small molecule agonists of the antioxidant response element (ARE) signaling pathway measured by Nrf2-dependant transcriptional activity - cell viability counter screen (AID 720653; active = well fitted curve in the direction sought with a large enough effect in the repeat runs; an effect the other way counts as inactive or inconclusive; note: % is set by controls: 0 for no effect and ±100 for the full control effect)
Settings: ARE-bla HepG2 viability, CellTiter-Glo ATP luminescence, 16 h; hits give low values
In short: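 ARE-bla HepG2 cells treated with compounds for 16 h at 37C; this counter screen measures viability as intracellular ATP by CellTiter-Glo luminescence after 30 min at room temperature.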

| Structure (SMILES) | max response |
| --- | --- |
| O=P1(N(CCCl)CCCl)NCCCO1 (stereo not given) | 1.71% (inactive) and -4.84% (inactive) |
| C[C@]1(O)CC[C@H]2[C@@H]3CCC4=CC(=O)CC[C@]4(C)[C@@]3(F)[C@@H](O)C[C@@]21C | -5.41% (inactive) |
| CC(C)(C)c1ccc(O)cc1 | -7.43% (inactive) |
| COC(=O)C(c1ccccc1)C1CCCCN1 (stereo not given) | 3.62% (inactive) and -0.896% (inactive) |
| COP(=S)(OC)Oc1cc(Cl)c(Cl)cc1Cl | -0.922% (inactive) |
| Clc1ccc(C(c2ccc(Cl)cc2)C(Cl)(Cl)Cl)cc1 | -18.5% (inactive) and -23.5% (inactive) |
| [N-]=[N+]=CC(=O)OC[C@H](N)C(=O)O | -15% (inactive) |
| O=C1c2ccccc2C(=O)c2ccccc21 | -5.47% (inactive) |
| CCOC(=O)CC(SP(=S)(OC)OC)C(=O)OCC (stereo not given) | 25% (inactive) and -5.73% (inactive) and -3.35% (inactive) |
| Nc1ccccc1 | -9.58% (inactive) |
| COP(=S)(OC)Oc1ccc(SC)c(C)c1 | -8.21% (inactive) and -17% (inactive) |

Target: T1, Hexokinase-4 (Homo sapiens) + Glucokinase regulatory protein (Homo sapiens) (UniProt P35557+Q14397)
Assay: qHTS assay for inhibitors of recombinant human GCK-GKRP interaction: Diaphorase-coupled assay (AID 743205)
Settings: G6PDH/diaphorase resorufin fluorescence; series mostly up to 57.5 µM; activity change, positive = activation: at the top concentration
In short: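 Resorufin fluorescence (525/590 nm), read each minute over 30 min, reports GCK activity coupled via G6PDH and diaphorase. Reaction: 10 nM GST-GCK, 10 nM FLAG-GKRP, 5 mM glucose, 0.4 mM ATP, 0.15 mM NADP+, 0.1 mM resazurin.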

T1 sequence (P35557 whole entry, looked up): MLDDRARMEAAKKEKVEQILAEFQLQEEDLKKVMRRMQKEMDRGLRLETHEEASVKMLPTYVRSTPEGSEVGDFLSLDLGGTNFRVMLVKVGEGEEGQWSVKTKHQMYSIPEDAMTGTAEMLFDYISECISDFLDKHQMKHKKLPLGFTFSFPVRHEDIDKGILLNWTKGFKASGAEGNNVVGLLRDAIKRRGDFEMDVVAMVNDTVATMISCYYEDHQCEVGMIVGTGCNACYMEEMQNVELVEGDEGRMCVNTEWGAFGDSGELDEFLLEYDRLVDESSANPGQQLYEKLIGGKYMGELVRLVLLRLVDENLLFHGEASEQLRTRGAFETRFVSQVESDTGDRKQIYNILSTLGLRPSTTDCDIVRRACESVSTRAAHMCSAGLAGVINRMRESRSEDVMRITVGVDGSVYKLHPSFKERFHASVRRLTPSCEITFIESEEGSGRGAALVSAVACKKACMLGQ
T1 sequence (Q14397 whole entry, looked up): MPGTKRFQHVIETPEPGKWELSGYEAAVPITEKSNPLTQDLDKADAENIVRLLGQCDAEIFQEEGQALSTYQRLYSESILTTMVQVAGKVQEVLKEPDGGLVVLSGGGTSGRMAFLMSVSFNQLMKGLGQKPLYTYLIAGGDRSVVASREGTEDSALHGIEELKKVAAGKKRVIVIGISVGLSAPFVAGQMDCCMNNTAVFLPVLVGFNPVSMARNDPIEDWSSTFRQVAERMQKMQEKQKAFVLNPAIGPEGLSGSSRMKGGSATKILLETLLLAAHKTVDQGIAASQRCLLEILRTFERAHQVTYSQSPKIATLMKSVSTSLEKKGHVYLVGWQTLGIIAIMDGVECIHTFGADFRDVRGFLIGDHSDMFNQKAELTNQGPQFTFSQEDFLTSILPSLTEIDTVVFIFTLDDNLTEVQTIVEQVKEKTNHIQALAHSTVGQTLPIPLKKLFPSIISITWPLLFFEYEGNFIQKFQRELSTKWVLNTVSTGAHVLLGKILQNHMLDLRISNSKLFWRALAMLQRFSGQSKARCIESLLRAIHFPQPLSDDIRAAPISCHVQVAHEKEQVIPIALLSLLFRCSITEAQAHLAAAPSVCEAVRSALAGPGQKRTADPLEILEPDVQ

| Structure (SMILES) | activity change, positive = activation |
| --- | --- |
| NCCc1ccc(O)cc1 | -0.137% (inactive) |
| CC(C)c1cccc(C(C)C)c1O | 3.27% (inactive) |
| O=C(O)CCCc1ccc(N(CCCl)CCCl)cc1 | -13.2% (inactive) |
| O=P1(N(CCCl)CCCl)NCCCO1 (stereo not given) | 0.558% (inactive) |

Target: T1, Hexokinase-4 (Homo sapiens) + Glucokinase regulatory protein (Homo sapiens)
Assay: qHTS assay for inhibitors of recombinant human GCK-GKRP interaction: ADP-Glo assay (AID 743206);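 note: plate controls were DMSO plus enzyme for no effect and no enzyme for full effect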
Settings: ADP-Glo luminescence, 60 min, 0% = vehicle-only wells with enzyme present; series mostly up to 76.9 µM; activity, positive = activation: at the top concentration
In short: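 Pin-transferred compounds meet a 15 nM GST-GCK/15 nM FLAG-GKRP/2 uM S6P mix (dispense concentrations). ATP is then added to 0.4 mM final with 5 mM glucose, and the reaction runs 60 min at room temperature. ADP is quantified luminescently.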

| Structure (SMILES) | activity, positive = activation |
| --- | --- |
| NCCc1ccc(O)cc1 | 0.918% (inactive) |
| CC(C)c1cccc(C(C)C)c1O | 2.25% (inactive) |
| O=C(O)CCCc1ccc(N(CCCl)CCCl)cc1 | -0.135% (inactive) |
| O=P1(N(CCCl)CCCl)NCCCO1 (stereo not given) | -2% (inactive) |

Test system: not listed separately
Assay: qHTS Assay for Identifying Gametocytocidal Compounds (AID 743244); note: potency is the fitted concentration of half-maximal effect;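 for max response: % is set by controls: 0 for no effect and ±100 for the full control effect; actives lower the fluorescent signal which means gametocytes are killed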
Settings: P. falciparum 3D7 stage III-V gametocytes, alamarBlue, 72 h; max response: hits give low values
In short: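 Using 20,000 stage III–V 3D7 gametocytes per well, compounds were incubated 72 h under 37 °C/5% CO2. Viability was then assessed by 24 h alamarBlue reduction, measured fluorometrically at 525/598 nm.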

| Structure (SMILES) | max response | Potency |
| --- | --- | --- |
| CC(C)NC(C)C | 15.3% (inactive) |  |
| NCCc1ccc(O)cc1 | -2.18% (inactive) and 16.8% (inactive) |  |
| CC(C)c1cccc(C(C)C)c1O | -8.91% (inactive) and 15.4% (inactive) |  |
| Nc1ccccc1C(=O)O | 3.13% (inactive) |  |
| CCC(C)(C)c1ccc(O)cc1 | 15.1% (inactive) |  |
| C[C@]12CCC(=O)C=C1CC[C@@H]1[C@@H]2CC[C@]2(C)C(=O)CC[C@@H]12 | 5.73% (inactive) |  |
| O=C1c2ccccc2C(=O)C1C(=O)C(c1ccccc1)c1ccccc1 | 4.31% (inactive) |  |
| O=C(O)CCCc1ccc(N(CCCl)CCCl)cc1 | -1.81% (inactive) and 3.48% (inactive) |  |
| Nc1nc(N)nc(NC2CC2)n1 | -8.01% (inactive) |  |
| CC1(C)C(C=C(Cl)Cl)C1C(=O)OC(C#N)c1cccc(Oc2ccccc2)c1 (stereo not given) | -13.8% (inactive) |  |
| COc1cc(OC)c(OC)cc1C=O | 4.65% (inactive) |  |
| COP(=S)(OC)SCN1C(=O)c2ccccc2C1=O | -4.68% (inactive) |  |
| CCOP(=S)(OCC)Oc1ccc2c(C)c(Cl)c(=O)oc2c1 | -0.845% (inactive) |  |
| C[C@]12CCC(=O)C=C1CC[C@@H]1[C@@H]2CC[C@@]2(C)[C@H]1CC[C@]2(C)O | -12% (inactive) and -18.1% (inactive) |  |
| CN1C[C@H](C(=O)N[C@]2(C)O[C@@]3(O)[C@@H]4CCCN4C(=O)[C@H](Cc4ccccc4)N3C2=O)C=C2c3cccc4[nH]cc(c34)C[C@H]21 |  | 8.91 µM (active) |
| Oc1ccc(Cl)cc1 | -8.53% (inactive) |  |
| CCCC(C)(COC(N)=O)COC(N)=O | -2.61% (inactive) |  |
| O=P1(N(CCCl)CCCl)NCCCO1 (stereo not given) | -0.339% (inactive) and 12.3% (inactive) |  |
| C[C@]1(O)CC[C@H]2[C@@H]3CCC4=CC(=O)CC[C@]4(C)[C@@]3(F)[C@@H](O)C[C@@]21C | 8.13% (inactive) |  |
| COC(=O)C(c1ccccc1)C1CCCCN1 (stereo not given) | -2.03% (inactive) |  |
| COP(=S)(OC)Oc1cc(Cl)c(Cl)cc1Cl | -2.95% (inactive) and 7.49% (inactive) |  |
| Clc1ccc(C(c2ccc(Cl)cc2)C(Cl)(Cl)Cl)cc1 | 0.742% (inactive) |  |
| [N-]=[N+]=CC(=O)OC[C@H](N)C(=O)O | -0.674% (inactive) |  |
| O=C1c2ccccc2C(=O)c2ccccc21 | -6.63% (inactive) |  |
| CCOC(=O)CC(SP(=S)(OC)OC)C(=O)OCC (stereo not given) | 7.01% (inactive) and -6.6% (inactive) |  |
| Nc1ccccc1 | -6% (inactive) |  |
| COP(=S)(OC)Oc1ccc(SC)c(C)c1 | -2.21% (inactive) |  |

Test system: not listed separately
Assay: qHTS assay for cell viability of HEK293 cells (AID 743288); note: % is set by controls: 0 for no effect and ±100 for the full control effect; nearly all actives have a fitted effect of over 50% in size
Settings: ATP luminescence (CellTiter-Glo), 18 h, hits give low values
In short: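 ATP luminescence (CellTiter-Glo) reports metabolically competent cell number after parental HEK293 cells, 2,000/well, were treated with DMSO-dissolved compounds for 18 h at 37 C; reagent incubation 30 min, room temperature.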

| Structure (SMILES) | max response |
| --- | --- |
| Nc1ccc([As](=O)(O)O)cc1 | -4.94% (inactive) |
| CC(C)NC(C)C | 4.29% (inactive) |
| NCCc1ccc(O)cc1 | -6.56% (inactive) |
| CC(C)c1cccc(C(C)C)c1O | -1.26% (inactive) |
| Nc1ccccc1C(=O)O | 2.79% (inactive) |
| CCC(C)(C)c1ccc(O)cc1 | 6.76% (inactive) and -11.5% (inactive) |
| C[C@]12CCC(=O)C=C1CC[C@@H]1[C@@H]2CC[C@]2(C)C(=O)CC[C@@H]12 | -2.66% (inactive) |
| O=C1c2ccccc2C(=O)C1C(=O)C(c1ccccc1)c1ccccc1 | -28.7% (inactive) |
| O=C(O)CCCc1ccc(N(CCCl)CCCl)cc1 | -9.24% (inactive) and -11.4% (inactive) |
| Nc1nc(N)nc(NC2CC2)n1 | -3.61% (inactive) |
| CC1(C)C(C=C(Cl)Cl)C1C(=O)OC(C#N)c1cccc(Oc2ccccc2)c1 (stereo not given) | -3.3% (inactive) |
| COc1cc(OC)c(OC)cc1C=O | -1.47% (inactive) |
| COP(=S)(OC)SCN1C(=O)c2ccccc2C1=O | -19.3% (inactive) |
| CCOP(=S)(OCC)Oc1ccc2c(C)c(Cl)c(=O)oc2c1 | -5.48% (inactive) |
| C[C@]12CCC(=O)C=C1CC[C@@H]1[C@@H]2CC[C@@]2(C)[C@H]1CC[C@]2(C)O | -18% (inactive) |
| CN1C[C@H](C(=O)N[C@]2(C)O[C@@]3(O)[C@@H]4CCCN4C(=O)[C@H](Cc4ccccc4)N3C2=O)C=C2c3cccc4[nH]cc(c34)C[C@H]21 | -13.1% (inactive) and -12.3% (inactive) |
| Oc1ccc(Cl)cc1 | -5.89% (inactive) |
| CCCC(C)(COC(N)=O)COC(N)=O | 2.5% (inactive) and 7.62% (inactive) |
| O=P1(N(CCCl)CCCl)NCCCO1 (stereo not given) | -14.2% (inactive) and 0.164% (inactive) |
| C[C@]1(O)CC[C@H]2[C@@H]3CCC4=CC(=O)CC[C@]4(C)[C@@]3(F)[C@@H](O)C[C@@]21C | -0.591% (inactive) |
| CC(C)(C)c1ccc(O)cc1 | 3.38% (inactive) |
| COC(=O)C(c1ccccc1)C1CCCCN1 (stereo not given) | -2.58% (inactive) and -3.35% (inactive) |
| COP(=S)(OC)Oc1cc(Cl)c(Cl)cc1Cl | -11.5% (inactive) |
| Clc1ccc(C(c2ccc(Cl)cc2)C(Cl)(Cl)Cl)cc1 | -17.1% (inactive) |
| [N-]=[N+]=CC(=O)OC[C@H](N)C(=O)O | 0.519% (inactive) |
| O=C1c2ccccc2C(=O)c2ccccc21 | -16.3% (inactive) |
| CCOC(=O)CC(SP(=S)(OC)OC)C(=O)OCC (stereo not given) | -11.8% (inactive) and -13% (inactive) and -16.1% (inactive) |
| Nc1ccccc1 | -4.37% (inactive) |
| COP(=S)(OC)Oc1ccc(SC)c(C)c1 | 2.92% (inactive) and -23.3% (inactive) |
